Source: PubChem BioAssay
MEX-5 binding – C. elegans MEX-5 TCR-2 RNA binding activity. 300,000 compounds, 0.38% hits. Q9XUB2. MEX-5/FITC-TCR2 RNA binding, fluorescence polarization; hits give low values. activity score (negative = inhibition of binding), % at 10 µM. AID 1832;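 active = inhibition past about -25% in most replicates, and total fluorescence under double the plate's negative control median, limit read from the data; inconclusive = replicates evenly split on the limit, or fluorescence at least double controls; inactive = too little inhibition in most replicates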
Target sequence (Q9XUB2 whole entry, looked up): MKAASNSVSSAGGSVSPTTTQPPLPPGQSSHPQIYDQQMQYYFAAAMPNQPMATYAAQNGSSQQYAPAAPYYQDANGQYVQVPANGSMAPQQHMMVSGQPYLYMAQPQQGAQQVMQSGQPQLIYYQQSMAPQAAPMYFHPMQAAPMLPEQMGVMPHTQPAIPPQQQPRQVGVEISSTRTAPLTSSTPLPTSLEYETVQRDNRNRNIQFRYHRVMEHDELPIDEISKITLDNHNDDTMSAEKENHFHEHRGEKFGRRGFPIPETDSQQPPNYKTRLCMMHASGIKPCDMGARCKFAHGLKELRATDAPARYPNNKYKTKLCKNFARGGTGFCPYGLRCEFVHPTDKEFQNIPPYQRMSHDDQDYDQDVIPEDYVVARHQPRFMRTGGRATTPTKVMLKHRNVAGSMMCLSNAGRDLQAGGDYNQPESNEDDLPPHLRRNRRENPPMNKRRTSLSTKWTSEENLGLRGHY
GLD-1 TGE inh – GLD-1-TGE RNA interaction inhibition (C. elegans); purified GLD-1 + fluorescein TGE RNA, fluorescence polarization; inhibition, % at 5.96 µM; 320,000 compounds, 0.44% hits; AID 2280;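 active = percent inhibition above a per-plate cutoff, the plate mean of test compounds plus 3 SD, cut at about 30% in these data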
eLon inh – inhibits E. coli Lon protease; P0A9M0; inhibition, % at 7.94 µM; 360,000 compounds, 0.42% hits; purified E. coli Lon protease, fluorescence polarization; AID 602123; in the data active = inhibition above about 13%, passing the limit was not always enough
Bcl-xL primary – Bcl-xL (human) inhibition; 320,000 compounds, 0.7% hits; GST-Bcl-xL / FITC-Bim BH3 peptide fluorescence polarization; inhibition, % at 10.9 µM; Q07817;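 active = inhibition above the mean of all tested compounds plus 3 SD, cutoff set per campaign, cut at about 30% in these data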;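 also: inhibitors lower millipolarization by displacing the labeled peptide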
MCL1 BIM primary – inhibitors of human MCL1 binding to BIM-BH3 peptide; Q07820; GST-MCL1 / FITC-Bim-BH3 fluorescence polarization; inhibition, % at 10.9 µM; 320,000 compounds, 0.68% hits;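 active = inhibition above the mean inhibition of all tested compounds plus 3 SD, set per campaign, cut at about 40% in these data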;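 also: higher means more loss of mP so more displacement of Bim peptide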
EBV gp42 block – inhibitors of Epstein-Barr virus glycoprotein 42 | Q1HVG2 | Fluorescence polarization binding assay, mP read-out | inhibition, % (tested at 21.74 µM) | 220,000 compounds, 0.42% hits; in the data active = inhibition above about 50%
Target sequence (Q1HVG2 whole entry, looked up): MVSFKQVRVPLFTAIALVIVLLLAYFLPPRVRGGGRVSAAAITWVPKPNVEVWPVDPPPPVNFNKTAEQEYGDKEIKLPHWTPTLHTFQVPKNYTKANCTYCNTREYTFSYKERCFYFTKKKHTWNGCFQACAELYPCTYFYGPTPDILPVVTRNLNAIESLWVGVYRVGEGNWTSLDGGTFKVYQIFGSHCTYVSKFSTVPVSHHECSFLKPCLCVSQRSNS
Large screens that a line does not name were inactive. An excerpt weighted towards active compounds, which were near 1.5% of everything screened.

Cc1cccn2c(=O)c(/C=C(\C#N)S(=O)(=O)c3ccccc3)c(N3CCN(C)CC3)nc12	none
CC(=O)N1CCN(c2ccc(NC(=O)c3ccccc3Cl)cc2)CC1	none (no result: EBV gp42 block)
O=C(O)C1=CC(=C(c2ccc(O)c(C(=O)O)c2)c2ccc(O)c(C(=O)O)c2)C=CC1=O	GLD-1 TGE inh 92.4, Bcl-xL primary 75.5, MCL1 BIM primary 108.1 (no result: MEX-5 binding, eLon inh, EBV gp42 block)
C[C@@H]1O[C@@H](OC2C(O)C(OCCc3ccc(O)c(O)c3)OC(CO)C2OC(=O)/C=C/c2ccc(O)c(O)c2)[C@H](O)[C@H](O)[C@H]1O (stereo not given in full)	MEX-5 binding -46 (no result: eLon inh, EBV gp42 block)
Cc1ccc(CN2C(=O)C(=O)N(CC(N)=O)C2=O)cc1	none (no result: EBV gp42 block)
CCOc1ccc(-c2nn(-c3ccccc3)cc2/C=C2\SC(=S)N(C3CCS(=O)(=O)C3)C2=O)cc1 (stereo not given)	MEX-5 binding -30.5, EBV gp42 block 68.8
O=C(COc1ccc(Cl)cc1)N1CCCCCCC1	none (no result: EBV gp42 block)
O=C(O)CCC(=O)N1N=C(c2ccco2)CC1c1ccco1 (stereo not given)	none (no result: EBV gp42 block)
CCCc1cc(=O)oc2c(CN3CCCC3)c(O)ccc12	none
CCN1/C(=C\C=C(C(C)=O)C(C)=O)Sc2ccccc21	MEX-5 binding inconclusive
CCN1C(=C(C#N)C#N)C=Cc2cc(C)ccc21	GLD-1 TGE inh 41
COc1ccc(NC(=O)N2c3ccc(OC)cc3C(C)=CC2(C)C)cc1	none
Cc1ccc(N2C(=O)C3CCC(C)(C2=O)C3(C)C)cc1C (stereo not given)	Bcl-xL primary 38.2
CCCCCOc1ccc(C2NC(=O)NC2=O)cc1 (stereo not given)	none
C(=N\NC1=Nc2cccc3cccc1c23)/c1ccccc1	GLD-1 TGE inh 32.5, EBV gp42 block 147.7
CCCOc1ccc(-c2nn(-c3ccccc3)cc2/C=C2\SC(=S)N(C3CCS(=O)(=O)C3)C2=O)cc1 (stereo not given)	EBV gp42 block 69.4
O=C1c2ccccc2CN1C(CO)c1ccccc1 (stereo not given)	none (no result: EBV gp42 block)
CC(NC(=O)NC(=O)c1cccc([N+](=O)[O-])c1)C1CC1 (stereo not given)	none (no result: GLD-1 TGE inh, Bcl-xL primary, MCL1 BIM primary, EBV gp42 block)
Cn1ncc(N)c1C(=O)Nc1cccc(C(F)(F)F)c1	Bcl-xL primary 41
CCN1CCN(C(=O)Nc2cc(Cl)ccc2OC)CC1	none
Cc1ccc(S(=O)(=O)/C(C#N)=C/c2c(N3CCN(C)CC3)nc3c(C)cccn3c2=O)cc1	Bcl-xL primary 40
Clc1ccc(CN(Cc2ccc(Cl)cc2)c2nn[nH]n2)cc1	none
CCC1CCCCN1Cc1c(O)ccc2c(=O)c(-c3ccccc3)coc12 (stereo not given)	none (no result: EBV gp42 block)
O=C(O)CCC1c2cc3c4cc2OC2Oc5cc6c(cc51)C(CCC(=O)O)c1cc5c7cc1OC(O6)c1cc6cc(c1)Oc1cc(cc(C(=O)O)c1)Oc1cc8cc(c1)C(Oc1cc(c(cc1C5CCC(=O)O)C3CCC(=O)O)OC(O4)c1cc(cc(c1)Oc1cc(cc(C(=O)O)c1)O8)Oc1cc(cc(C(=O)O)c1)Oc1cc(cc2c1)Oc1cc(cc(C(=O)O)c1)O6)O7 (stereo not given)	MEX-5 binding -99.7, GLD-1 TGE inh 96.6, MCL1 BIM primary 42.2 (no result: eLon inh, EBV gp42 block)
Nc1nc(SCCO)[nH]c(=O)c1NC(=O)c1ccco1	none (no result: MEX-5 binding, EBV gp42 block)
N#Cc1cccc(C#N)c1Oc1ccc(S(=O)(=O)Nc2ccccc2)cc1	none
CC(C)(C)C1c2[nH]c3ccccc3c2CCN1CCCn1cccn1 (stereo not given)	none
CCN(CC)c1ccc(/C=N/NC(=O)c2ccc3nc[nH]c3c2)c(O)c1	none
COc1ccccc1N1CCN(S(=O)(=O)c2ccc3nc(-c4ccccc4)[nH]c3c2)CC1	none
COc1ccc(NC(=O)C(Cl)=C(Cl)Cl)cn1	none (no result: GLD-1 TGE inh, Bcl-xL primary, MCL1 BIM primary)
COc1ccc(C(=O)COC(=O)CCNS(=O)(=O)c2ccccc2)cc1Br	none (no result: EBV gp42 block)
CCNC(=O)c1c(N)sc2c1CCCCC2	Bcl-xL primary 38.7 (no result: eLon inh)
CCNC(=O)c1cc2c(=O)n3cccc(C)c3nc2n(Cc2ccc(C)cc2)c1=N	MEX-5 binding -78.1
COc1cc([C@H]2[C@@H]3CCCC[C@]3(O)CCN2Cc2ccccc2F)ccc1O	none
COc1ccc(C2=NCCn3cccc32)c(OC)c1	none
Cc1ccc(C2=CC(c3ccc(C)cc3)n3ncnc3N2)cc1 (stereo not given)	none (no result: EBV gp42 block)
CC1CN(Cc2cc(=O)n3ccsc3n2)CC(C)O1 (stereo not given)	none
O=C1NC(Cc2ccccc2)c2nc3ccc(Cl)cc3c(=O)n2-c2ccc(Cl)cc21 (stereo not given)	none (no result: MEX-5 binding, eLon inh, EBV gp42 block)
Cc1ccccc1-c1nn[nH]n1	none
Cc1ccc(S(=O)(=O)NC(C(=O)Oc2ccc3c(C(F)(F)F)cc(=O)oc3c2)c2ccccc2)cc1 (stereo not given)	GLD-1 TGE inh 47, Bcl-xL primary 45, MCL1 BIM primary 42
N=c1c(C(=O)NCC2CCCO2)cc2c(=O)n3ccccc3nc2n1Cc1cccnc1 (stereo not given)	MEX-5 binding -44.4, Bcl-xL primary 36.5
O=C(O)c1cc(-c2ccco2)nc2cc3ccccc3cc12	Bcl-xL primary 35.1
CCOCCCNc1nc2c(C)cccn2c(=O)c1/C=C1\SC(=S)N(C(C)CC)C1=O (stereo not given)	MEX-5 binding inconclusive, EBV gp42 block 133
CC(=O)c1cccc(NC(=O)c2cc(-c3ccco3)nc3ccccc23)c1	none (no result: EBV gp42 block)
CCCc1cc(=O)n2[nH]c(CCc3ccccc3)nc2n1	none
Cc1ccc(/C=C/C(=O)OCC(=O)NC(C)c2ccccc2)o1 (stereo not given)	none (no result: MEX-5 binding, EBV gp42 block)
CCCN1C(=O)/C(=C/c2c(NCCCOCC)nc3c(C)cccn3c2=O)SC1=S	none (no result: MEX-5 binding, GLD-1 TGE inh, Bcl-xL primary, MCL1 BIM primary)
COc1cc(NCCCCC(C)N)c2nccc(C)c2c1 (stereo not given)	none (no result: MEX-5 binding, GLD-1 TGE inh, Bcl-xL primary, MCL1 BIM primary, EBV gp42 block)
C=CCn1c(=O)/c(=C\c2ccccn2)s/c1=C(/C#N)C(=O)NCC1CCCO1 (stereo not given)	MEX-5 binding -28
CCN1CCN(c2nc3c(C)cccn3c(=O)c2/C=C(\C#N)S(=O)(=O)c2ccc(C)cc2)CC1	Bcl-xL primary 52, MCL1 BIM primary 48
COc1cccc(C(=O)NCC(=O)NNc2ncnc(N)c2[N+](=O)[O-])c1	MEX-5 binding -32
C/C(=C\c1ccccc1F)C1Nc2cccc3cccc(c23)N1	Bcl-xL primary 31 (no result: MEX-5 binding, EBV gp42 block)
Cc1cccn2c(=O)c3cc(C(=O)NCc4ccco4)c(=N)n(C4CCCC4)c3nc12	Bcl-xL primary 33.6 (no result: EBV gp42 block)
O=c1ccc2[n+]([O-])c3ccc(O)cc3oc-2c1	MEX-5 binding -81, EBV gp42 block 110 (no result: GLD-1 TGE inh, Bcl-xL primary, MCL1 BIM primary)
Cc1ccccc1CS(=O)(=O)Cc1ccc(C(=O)NCc2ccccn2)o1	Bcl-xL primary 31
COC(=O)/C(C#N)=C/c1c(N2CCN(c3cccc(Cl)c3)CC2)nc2c(C)cccn2c1=O	none (no result: EBV gp42 block)
CCn1c(=O)c2cc(C(=O)NCCN(C)C)sc2c2ccccc21	none (no result: EBV gp42 block)
CC1=C(C(=O)NCc2ccccc2)C(c2ccc(C)o2)n2ncnc2N1 (stereo not given)	Bcl-xL primary 38, MCL1 BIM primary 42
COc1ccc(-n2c(=O)c3c4c(sc3n3c(=S)[nH]nc23)CCC4)cc1	none
C=CCn1c(=O)/c(=C/c2ccc(C)o2)s/c1=C(/C#N)C(=O)c1ccccc1	MEX-5 binding -27
N=c1c(C(=O)NC2CCCCC2)cc2c(=O)n3ccccc3nc2n1Cc1cccnc1	MEX-5 binding -34.9 (no result: EBV gp42 block)
O=C(O)CCCCCN1C(=O)C(O)=C(C(=O)/C=C/c2ccccc2)C1c1ccccc1[N+](=O)[O-] (stereo not given)	MEX-5 binding -40.0
